tim10-1 inh – growth inhibitors of tim10-1 mutant yeast; hit rate 2.2% among 330,000; AID 463190; inhibition, % at 20 µM; S. cerevisiae tim10-1 ts strain growth, BacTiter-Glo, 24 h;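 active = inhibition of at least 40%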;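 note: mutant grown at 25 °C; 0% = DMSO wells with yeast and 100% = wells holding no yeast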
tim23-1 inh – inhibits growth of tim23-1 mutant yeast. S. cerevisiae tim23-1 growth, BacTiter-Glo luminescence, 24 h. inhibition, % at 20 µM. hit rate 1.3% among 330,000;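 active = growth inhibition of the mutant yeast at or above 50%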;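 note: temperature-sensitive mutant grown at 25 °C; plate controls were DMSO-treated mutant yeast for no effect and medium wells lacking yeast for full effect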
SKKanGAS inh – SKKanGAS growth inhibition. AID 1662. S. pyogenes SKKanGAS, kanamycin growth, BacTiter-Glo, 6 h. inhibition, % at 7.5 µM. hit rate 1.3% among 300,000;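 active = mean replicate score, as percent of positive control median, at least 50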;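 note: strain carries kanamycin resistance gene driven by streptokinase promoter and grows in 40 µg/ml kanamycin; loss of luminescence reflects streptokinase promoter inhibition or plain growth inhibition; 0% = median of DMSO wells and 100% = positive control at its reference dose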
TIM10 inh – TIM10 yeast growth inhibition | S. cerevisiae TIM10 strain growth, BacTiter-Glo luminescence, 24 h | inhibition, % at 10 µM | hit rate 1.4% among 330,000;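 active = inhibition of 40% or more at the single tested concentration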;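 note: wild-type TIM10 isogenic control strain grown at permissive 25 °C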
NLRP3 yeast inh – inhibitors of NALP3 inflammasome in yeast; Yeast reconstituted NLRP3/ASC/caspase-1, beta-gal luminescence, 24 h; hit rate 0.39% among 330,000; inhibition, % at 10 µM; AID 2825;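 active = inhibition of 50% or more; inactive = inhibition below 50%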;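 note: plate controls were induced DMSO wells for no effect and uninduced yeast grown without galactose for full effect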
tim10-1 conf – tim10-1 yeast growth inhibition, confirmed; shares compounds with tim10-1 inh; S. cerevisiae tim10-1 ts strain growth, BacTiter-Glo, 24 h; inhibition, % at 20 µM; hit rate 56% among 7,400;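 active = inhibition of yeast growth at or above a set limit in either of two repeat tests at 20 µM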;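 note: tim10-1 mutant grown at permissive 25 °C to find synthetic lethal compounds; 0% = DMSO yeast wells and 100% = medium wells without yeast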
* marks the source's active call; other numbers are inactive results; / = not tested or not shown; ! = not confirmed by another sample. In the library only some 4.6% were active in any assay of this set; here they are far more common.

SMILES | tim10-1 inh | tim23-1 inh | SKKanGAS inh | TIM10 inh | NLRP3 yeast inh | tim10-1 conf
O=c1c2ccccc2c(-c2cccc(C(F)(F)F)c2)nn1-c1ccccc1 | 14.8 | 34.5 | 1.2 | -22.3 | 8.8 | /
COc1cc2[nH]c(C(=O)N3CCC(Cc4ccccc4)CC3)cc2c(OC)c1OC | 44.5* | 33.6 | 3.6 | 12.4 | 9.5 | 16.1
Cc1cccc(-n2ccnc2SCC(=O)Nc2cccc(S(=O)(=O)NC3=NCCC3)c2)c1C | 2.6 | 12.0 | / | 6.9 | 17.2 | /
CC(C)(C)NC(=O)C(c1cccs1)N(Cc1ccc(F)cc1)C(=O)c1csnn1 (configuration not stated) | 43.4* | 23.2 | -2.7 | 10.0 | 20.9 | 10.8
Cn1cccc1C(=O)Nc1ccc(Cl)c(S(=O)(=O)N2CCCCC2)c1 | 15.0 | 38.0 | / | 20.4 | 15.7 | /
CC(=O)Nc1nc(-c2ccccc2)nc(-c2ccccc2OC(C)=O)n1 | 48.0* | 38.6 | -1.1 | 29.2 | 11.9 | 16.0
CCS(=O)(=O)c1ncc(Cl)c(C(=O)Nc2ccc(S(=O)(=O)N3CCCC(C)C3)cc2)n1 (configuration not stated) | 42.7* | 38.8 | 37.3 | -3.3 | 15.8 | -2.8
C/C(=N/NC(=O)CN(c1ccccc1)S(=O)(=O)c1ccccc1)c1ccccc1O | 26.1 | 34.4 | -15.5 | 31.3 | 5.0 | /
O=C(NCC1CCCO1)c1ccc2c(c1)C(=O)N(c1cccc([N+](=O)[O-])c1)C2=O (configuration not stated) | -13.9 | 9.3 | -1.7 | -13.9 | 13.1 | /
O=C(CS(=O)(=O)c1ccccc1)Nc1nc(-c2ccccc2)cs1 | 47.3* | 44.6 | 6.0 | 27.5 | -1.7 | 40.4*
CCOC(=O)C(=CNc1cc(OC)ccc1-n1cccc1)C(=O)OCC | -0.4 | 17.2 | -15.5 | 20.3 | 5.0 | /
COc1ccc(Cc2n[nH]c(=S)n2NC(=O)Nc2ccc(Cl)c(Cl)c2)cc1 | 43.4* | 17.7 | 65.5* | 31.2 | 16.5 | 63.5*
COC1c2ccccc2C(=O)N1CCc1ccc(Cl)cc1 (configuration not stated) | 9.2 | 21.2 | 4.3 | -3.2 | 7.9 | /
c1ccc(Nc2nc(-c3ccccn3)cs2)cc1 | 45.7* | 33.4 | 99.7* | 33.6 | 34.5 | 23.0
COc1ccc(C(CNC(=O)C2CCN(S(=O)(=O)c3ccc(F)cc3)CC2)N(C)C)cc1 (configuration not stated) | 14.2 | 5.1 | 7.4 | 0.4 | 21.3 | /
CS(=O)(=O)Nc1ccccc1C(=O)NCCSc1ccc(Cl)cc1 | 4.5 | 25.7 | -8.1 | 10.3 | 19.4 | /
Nc1ccc(-n2cnc3cc([N+](=O)[O-])ccc32)cc1 | 10.3 | 11.1 | 0.9 | 7.5 | 33.8 | /
Cc1ccc(C(=O)Nc2nc(-c3ccccc3)c(-c3ccccc3)o2)cc1 | 40.5* | 30.7 | 113.3* | 24.6 | -0.3 | 17.9
COc1ccc(C(=S)N2CCN(S(=O)(=O)c3ccccc3)CC2)cc1 | 46.2* | 42.3 | -5.3 | 14.6 | 4.0 | 24.9
O=C(NCC1CCCC(CNC(=O)N2CCc3ccccc32)C1)N1CCc2ccccc21 (configuration not stated) | 23.6 | 38.9 | 20.2 | -3.8 | 6.2 | /
COc1cc(C(=O)NCC2CCCO2)cc(Br)c1OCc1ccccc1 (configuration not stated) | 30.3 | 41.1 | / | 10.0 | 21.5 | /
CCNC(=S)Nc1ccc(N(c2ccccc2)C(C)C)cc1 | 42.4* | 18.5 | 10.7 | 4.6 | 10.1 | 27.6
CCn1c(=O)cc(C(F)(F)F)[nH]c1=S | 1.3 | 2.7 | 2.2 | -1.9 | -8.5 | /
Cc1ccc(NC(=O)C2CCCN2c2nn3c(=O)cc(C)nc3s2)cc1 (configuration not stated) | -3.4 | 0.7 | 1.1 | -1.2 | 13.9 | /
CN(C)CC/C=C1/c2ccccc2Sc2ccc(Cl)cc21 | 40.5*! | -19.0 | 4.2 | 20.2 | 46.1 | 26.9
SMILES | tim10-1 inh | tim23-1 inh | SKKanGAS inh | TIM10 inh | NLRP3 yeast inh | tim10-1 conf
COc1ccc(-c2nc(CSCC(=O)NC3CCCc4ccccc43)c(C)o2)cc1OC (configuration not stated) | 41.1* | 29.2 | 11.3 | 20.6 | 2.1 | 10.9
Cc1ccccc1NCN1C(=O)C2CCC(C)(C1=O)C2(C)C (configuration not stated) | 2.5 | 1.8 | -8.0 | 10.5 | 6.4 | /
Cc1cc(C(=O)CSc2nnc(-c3ccc(Cl)cc3)n2CC2CCCO2)c(C)n1C (configuration not stated) | 50.0* | 32.6 | -12.0 | 13.8 | -25.2 | 34.9*
Cc1cccc(Nc2ncccc2C(=O)NCc2cccs2)c1C | 52.1* | 40.6 | 6.2 | 37.5 | 5.9 | 34.5*
CC(C)COP(=O)(OCC(C)C)C(Nc1ccccc1)c1ccc(F)cc1 (configuration not stated) | 15.2 | 46.5 | 0.2 | 25.0 | 4.0 | /
CC(=O)NS(=O)(=O)c1ccc(NS(=O)(=O)c2ccccc2[N+](=O)[O-])cc1 | -16.2 | 12.9 | 3.9 | 20.4 | 7.3 | /
Cc1nc2c(-c3ccccc3)cnn2c(N)c1-c1ccccc1 | 43.3* | 39.0 | 3.7 | 29.6 | 10.0 | 39.5*
c1ccc(OCc2nnc3sc(-c4cccs4)nn23)cc1 | 46.8* | 7.7 | -4.3 | 20.5 | -14.8 | 15.8
O=C(C1CC(=O)N(c2ccccc2)C1)N1CCN(c2ccc(F)cc2)CC1 (configuration not stated) | 14.3 | 5.6 | 2.8 | -2.7 | 16.8 | /
COc1ccccc1N1C(=O)CC(Sc2n[nH]c(-c3cccc(C)c3)n2)C1=O (configuration not stated) | 47.4* | 46.4 | -1.9 | 9.2 | 7.1 | 35.8*
CCOC(=O)c1c(N2C(=O)C3CC(C)=C(C)CC3C2=O)sc(C)c1C (configuration not stated) | 40.3* | 39.7 | 2.8 | 12.4 | 4.8 | 10.8
CCCNC(=O)NCCc1c(C)[nH]c2ccccc12 | 7.4 | 3.7 | -0.3 | -3.8 | -3.2 | /
C/C(CC(=O)Nc1ccc(Cl)c(C(F)(F)F)c1)=N\NC(=O)c1cnccn1 | 49.0* | 34.5 | 3.9 | 16.7 | 3.9 | 25.3
CSc1ncccc1C(=O)NCc1nnc2ccccn12 | -3.8 | -1.6 | / | -3.0 | -4.4 | /
CN(C)c1nc(OCCOC(=O)Nc2ccc(Cl)cc2Cl)nc(N(C)C)n1 | 41.6* | 30.4 | -7.4 | 18.1 | 6.9 | 15.4
CC1NC(=O)c2ccccc2-n2c1nc1cc(F)ccc1c2=O (configuration not stated) | 9.4 | 28.7 | / | 6.1 | 18.8 | /
CC(C)n1c(O)c(N=NC(=O)Cn2ccc(C(F)(F)F)n2)c2ccccc21 | 43.9* | 7.6 | -17.3 | 15.2 | -10.7 | 28.1
O=c1c2c(n3cnnc3n1-c1ccccc1)-c1ccccc1CC21CCCC1 | 38.8 | 42.7 | -0.3 | 37.5 | 12.0 | /
CCOC(=O)Cc1csc(N/N=C/c2ccccc2)n1 | 41.3* | 35.9 | 3.7 | 25.5 | 3.3 | 20.2
CCOC(=O)CC(=O)NC(C)(C)CCCCC(C)(C)NC(=O)CC(=O)OCC | 12.8 | 2.2 | -3.1 | -20.0 | 10.8 | /
CCOC(=O)C1CCCN(C2=NC(=O)/C(=C/c3ccc(O)c(OCC)c3)S2)C1 (configuration not stated) | 45.8* | 39.8 | 4.4 | 27.8 | 7.7 | 25.9
Oc1ccc(/C=C/c2ccnc3ccccc23)cc1 | 19.9 | 11.6 | -4.2 | 24.1 | 21.3 | /
COC(=O)CSc1nnc(Cc2ccccc2)n1-c1ccc(C)cc1 | 41.0* | 15.8 | 1.5 | 19.3 | 1.2 | 25.5
CCCCCCOc1ccc(/C(N)=N/O)cc1 | 16.2 | 21.9 | -11.8 | 19.2 | 10.7 | /
CC1CN(C(=S)Nc2ccc(SC(F)F)cc2)CC(C)O1 (configuration not stated) | -0.5 | 22.9 | 13.6 | 16.6 | -13.2 | /
